Measured values published in PubChem BioAssay AID1159580 (chemical genetic matrix, 2015).
Among all 5,500 compounds or so, about 2,000 (36%) were called active. Not shown: some 18% with an inconclusive outcome. Cut-off read from the data, not from the text of the source: active = normalized growth mostly below about 0.91 (no sharp cut-off); inconclusive = no clear call, values can overlap the other calls; inactive = mostly above about 0.92. The list shows a part of the results.

Assay: chemical genetic growth profiling, strain panel (AID 1159580);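 note: tested at 20 µM; growth read once vehicle control cultures reached saturation at 30 °C; 1 = growth at the plate median or of vehicle wells; lower values mean less growth of the strain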
Details: S. cerevisiae deletion strains, growth OD
[1] = locus YHR030C, strain SLT2, stronger effect = lower value
[2] = locus YHR079C, strain IRE1, stronger effect = lower value
[3] = locus YJL095W, strain BCK1, stronger effect = lower value
[4] = locus YJR066W, strain TOR1, stronger effect = lower value
[5] = locus YLR113W, strain HOG1, stronger effect = lower value
[6] = locus YNL183C, strain NPR1, stronger effect = lower value
[7] = locus YOR231W, strain MKK1, stronger effect = lower value
[8] = locus YPL256C, strain CLN2, stronger effect = lower value

Measured: normalized growth

COC(=O)N/N=C\c1c[n+]([O-])c2ccccc2[n+]1[O-]
inactive: locus YAL021C, strain ccr4, stronger effect = lower value 0.985 | locus YAL026C, strain drs2, stronger effect = lower value 0.999 | locus YAL030W, strain snc1, stronger effect = lower value 0.982 | locus YBL061C, strain skt5, stronger effect = lower value 0.975 | locus YBR009C, strain hhf1, stronger effect = lower value 0.99 | locus YBR023C, strain chs3, stronger effect = lower value 0.987 | locus YBR171W, strain sec66, stronger effect = lower value 0.981 | locus YBR231C, strain swc5, stronger effect = lower value 0.974 | locus YBR279W, strain paf1, stronger effect = lower value 0.987 | locus YCL011C, strain gbp2, stronger effect = lower value 0.992 | locus YCL016C, strain dcc1, stronger effect = lower value 0.993 | locus YCL069W, strain vba3, stronger effect = lower value 0.992 | locus YCR088W, strain abp1, stronger effect = lower value 0.986 | locus YDL005C, strain med2, stronger effect = lower value 0.98 | locus YDL040C, strain nat1, stronger effect = lower value 0.989 | locus YDR001C, strain nth1, stronger effect = lower value 0.998 | locus YDR069C, strain doa4, stronger effect = lower value 0.978 | locus YDR137W, strain rgp1, stronger effect = lower value 1.01 | locus YDR159W, strain sac3, stronger effect = lower value 1.02 | locus YDR195W, strain ref2 0.985 | locus YDR297W, strain sur2, stronger effect = lower value 0.983 | locus YDR334W, strain swr1, stronger effect = lower value 1 | locus YDR335W, strain msn5, stronger effect = lower value 0.983 | locus YDR392W, strain spt3, stronger effect = lower value 0.986 | locus YEL003W, strain gim4, stronger effect = lower value 0.975 | locus YEL037C, strain rad23, stronger effect = lower value 0.998 | locus YEL061C, strain CIN8 (second series), stronger effect = lower value 1 | locus YER015W, strain faa2, stronger effect = lower value 0.972 | locus YER016W, strain bim1, stronger effect = lower value 0.998 | locus YER111C, strain swi4, stronger effect = lower value 0.984 | locus YER155C, strain BEM2 (second series), stronger effect = lower value 0.982 | locus YFR010W, strain ubp6, stronger effect = lower value 0.981 | locus YGL167C, strain pmr1, stronger effect = lower value 0.978 | locus YGL173C, strain kem1, stronger effect = lower value 0.981 | locus YGL227W, strain vid30, stronger effect = lower value 0.987 | locus YGL240W, strain doc1, stronger effect = lower value 0.974 | locus YGL253W, strain hxk2, stronger effect = lower value 0.988 | locus YHR013C, strain ard1, stronger effect = lower value 1.06 | locus YHR027C, strain rpn1, stronger effect = lower value 0.995 | [1] 1.07 | [2] 1.04 | locus YHR142W, strain chs7, stronger effect = lower value 0.988 | locus YJL092W, strain hpr5, stronger effect = lower value 0.994 | locus YJL095W, strain BCK1 (second series), stronger effect = lower value 0.973 | [3] 1.05 | locus YJL115W, strain asf1, stronger effect = lower value 0.987 | locus YJL129C, strain trk1, stronger effect = lower value 1.03 | locus YJL154C, strain vps35, stronger effect = lower value 0.997 | locus YJL164C, strain tpk1, stronger effect = lower value 0.976 | locus YJL166W, strain qcr8, stronger effect = lower value 0.98 | [4] 0.905 | locus YKL160W, strain elf1, stronger effect = lower value 0.973 | locus YKR026C, strain gcn3, stronger effect = lower value 0.991 | locus YKR091W, strain srl3, stronger effect = lower value 0.988 | locus YLL001W, strain dnm1, stronger effect = lower value 0.991 | locus YLL026W, stronger effect = lower value 0.98 | locus YLL041C, strain sdh2, stronger effect = lower value 0.993 | locus YLR027C, strain aat2, stronger effect = lower value 0.986 | [5] 1.06 | locus YLR221C, strain rsa3, stronger effect = lower value 0.979 | locus YLR258W, strain gsy2, stronger effect = lower value 0.985 | locus YLR262C, strain YPT6 (second series), stronger effect = lower value 1 | locus YLR320W, strain mms22, stronger effect = lower value 0.976 | locus YLR342W, strain FKS1, stronger effect = lower value 0.997 | locus YLR357W, strain rsc2, stronger effect = lower value 0.981 | locus YLR370C, strain arc18, stronger effect = lower value 0.988 | locus YLR384C, strain iki3, stronger effect = lower value 0.986 | locus YML120C, strain ndi1, stronger effect = lower value 0.975 | locus YMR125W, strain sto1, stronger effect = lower value 1.02 | locus YMR129W, stronger effect = lower value 0.984 | locus YMR205C, strain PFK2, stronger effect = lower value 0.988 | locus YMR231W, strain pep5, stronger effect = lower value 0.969 | locus YNL071W, strain lat1, stronger effect = lower value 0.995 | [6] 0.981 | locus YNL209W, strain ssb2, stronger effect = lower value 0.987 | locus YNL248C, strain rpa49, stronger effect = lower value 1 | locus YNL322C, strain KRE1 (second series), stronger effect = lower value 0.993 | locus YNR049C, strain mso1, stronger effect = lower value 0.983 | locus YOR001W, strain rrp6, stronger effect = lower value 0.989 | locus YOR070C, strain gyp1, stronger effect = lower value 0.979 | locus YOR080W, strain dia2, stronger effect = lower value 0.985 | locus YOR083W, strain WHI5, stronger effect = lower value 0.983 | locus YOR106W, strain vam3, stronger effect = lower value 0.943 | [7] 1.05 | locus YOR265W, strain rbl2, stronger effect = lower value 0.985 | locus YOR270C, strain vph1, stronger effect = lower value 0.864 | locus YOR290C, strain snf2, stronger effect = lower value 0.996 | locus YPL051W, strain arl3, stronger effect = lower value 0.918 | locus YPL078C, strain atp4, stronger effect = lower value 0.971 | locus YPL106C, strain sse1, stronger effect = lower value 0.986 | locus YPL240C, strain hsp82, stronger effect = lower value 0.991 | [8] 1.09
active: locus YMR058W, strain fet3, stronger effect = lower value 0.883

O=C[C@H](O)[C@@H](O)[C@H](O)CO
inactive: [1] 1.04 | [2] 1.06 | [3] 1.06 | [4] 0.998 | [5] 1.07 | [6] 1.03 | [7] 1.09 | [8] 1.02

Clc1ccc2ocnc2c1
inactive: locus YAL013W, strain DEP1, stronger effect = lower value 1.01 | locus YBR229C, strain ROT2, stronger effect = lower value 1.01 | locus YDL101C, strain DUN1, stronger effect = lower value 1 | locus YDR150W, strain NUM1, stronger effect = lower value 0.95 | locus YEL061C, strain CIN8, stronger effect = lower value 1.01 | locus YGR078C, strain PAC10, stronger effect = lower value 1 | locus YGR229C, strain SMI1, stronger effect = lower value 1.01 | [1] 1.05 | locus YHR087W, strain rtc3, stronger effect = lower value 0.996 | locus YJR043C, strain POL32, stronger effect = lower value 0.931 | locus YJR075W, strain HOC1, stronger effect = lower value 0.999 | locus YKL190W, strain CNB1, stronger effect = lower value 1.02 | locus YLR039C, strain RIC1, stronger effect = lower value 1.02 | locus YLR058C, strain SHM2 (second series), stronger effect = lower value 1 | locus YLR085C, strain ARP6, stronger effect = lower value 0.997 | locus YLR262C, strain YPT6, stronger effect = lower value 1.08 | locus YML094W, strain GIM5, stronger effect = lower value 0.999 | locus YMR219W, strain ESC1, stronger effect = lower value 1.01 | locus YMR263W, strain SAP30, stronger effect = lower value 1.01 | locus YNL128W, strain TEP1, stronger effect = lower value 1.02 | locus YNL153C, strain GIM3, stronger effect = lower value 0.996 | locus YNL298W, strain CLA4 (second series), stronger effect = lower value 1.04 | locus YNL322C, strain KRE1, stronger effect = lower value 1.01 | locus YNR030W, strain Alg12, stronger effect = lower value 1 | locus YOL006C, strain TOP1, stronger effect = lower value 1.09 | locus YPL055C, strain LGE1, stronger effect = lower value 0.906 | locus YPL241C, strain CIN2, stronger effect = lower value 1.01 | locus YPR135W, strain CTF4, stronger effect = lower value 1.08
